# High-throughput results as filed in PubChem.
# SMN2 splice enh: SMN2 splice variant enhancement; actives 2.8% (n = 210,000); Potency, µM (titrated, usually from 46.1 µM), hits mostly activators; AID 1458; HEK293 SMN2-luciferase splicing reporter, luminescence, 30-36 h; also: nearly all actives have a fitted effect of over 55% in size
#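 HEK293 cells carry an SMN2 […]–luciferase reporter in which exon 7 inclusion puts luciferase in frame. Cells were plated 10-12 h before compound addition, then incubated 30-36 h at 37C. ONE-Glo luminescence was read; sodium butyrate at 4.5 mM final served as control.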
# Rab9 promoter act: Rab9 promoter activation | Huh7 Rab9 promoter-luciferase reporter, luminescence, 24 h | Potency, µM (series often up to 9.22 µM), actives largely listed as activators | actives 2.8% (n = 320,000); also: nearly all actives have a fitted effect of over 60% in size
#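 Luminescence read-out: Huh7 cells stably expressing Rab9-luciferase, treated 24 h with compound at 37 °C, then lysed with luciferase reagent for 10 min at ambient before reading.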
# NPC1 promoter act: activates the NPC1 promoter; Huh7 NPC1 promoter luciferase reporter, 24 h; Potency, µM (highest dose often 9.22 µM), actives largely listed as activators; actives 2.4% (n = 320,000); AID 485313; also: nearly all actives have a fitted effect of over 60% in size
#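 Compounds in DMSO were transferred onto Huh7 NPC1-luciferase reporter cells pre-incubated 2 h; after 24 h at 37 °C, Amplite reagent was dispensed and luminescence recorded 10 min later.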
# Luc counter: counter-screen: inhibitors of Kinase-Glo firefly luciferase. Kinase-Glo luciferase, ATP luminescence, 8 min. actives 0.28% (n = 200,000). Potency, µM (highest dose often 38.3 µM), usual class: inhibitors. Q27757. AID 1379; also: nearly all actives have a fitted effect of over 60% in size
#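 Compounds were added to a substrate mix at pH 7.2 (50 mM imidazole, 10 uM ATP, within the enzyme's linear range), followed by Kinase-Glo detection reagent; luminescence was measured after 8 minutes at ambient temperature.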
# FLuc counter: counter-screen for miR-21 project: firefly luciferase inhibitors or activators; purified FLuc, Km substrates, luminescence inhibition; Potency, µM (doses to about 57.5 µM), most hits filed as inhibitors; actives 6.9% (n = 360,000); AID 588342; P08659; also: nearly all actives have a fitted effect of over 55% in size
# Target sequence (P08659 whole entry, looked up): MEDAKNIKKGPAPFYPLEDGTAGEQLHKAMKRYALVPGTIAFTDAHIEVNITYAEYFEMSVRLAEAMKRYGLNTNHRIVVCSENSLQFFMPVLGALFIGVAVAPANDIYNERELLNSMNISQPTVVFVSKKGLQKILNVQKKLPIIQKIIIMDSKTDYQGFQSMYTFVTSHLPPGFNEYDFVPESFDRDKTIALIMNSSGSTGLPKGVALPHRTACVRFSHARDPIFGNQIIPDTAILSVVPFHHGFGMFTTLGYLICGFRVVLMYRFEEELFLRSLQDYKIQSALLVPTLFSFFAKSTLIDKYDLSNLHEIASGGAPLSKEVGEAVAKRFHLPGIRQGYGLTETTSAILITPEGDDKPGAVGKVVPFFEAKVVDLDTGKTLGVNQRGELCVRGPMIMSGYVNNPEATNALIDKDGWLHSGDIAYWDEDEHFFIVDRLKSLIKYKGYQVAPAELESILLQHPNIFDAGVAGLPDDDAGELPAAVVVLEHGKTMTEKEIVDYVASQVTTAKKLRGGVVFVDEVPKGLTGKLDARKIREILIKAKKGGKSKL
#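 Purified P. pyralis luciferase (10nM final) with 10uM D-luciferin and 10uM ATP (Km levels) in 50mM Tris acetate pH 7.5, 10mM Mg acetate, 0.01% Tween-20, 0.05% BSA; qHTS 6-point titration, ~60 µM downward; luminescence read.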
# ELG1 genotox: inducers of genotoxicity in HEK293T ELG1-luciferase cells. Potency, µM (titrated, usually from 46 µM), hits mostly activators. actives 1.3% (n = 330,000). AID 504466. HEK293T ELG1-luciferase reporter, luminescence, 16 h; also: nearly all actives have a fitted effect of over 60% in size
#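 Genotoxic stress is detected as increased luminescence from luciferase-tagged ELG1 in HEK293T cells, measured with ONE-Glo after a 16 hr treatment at 37 °C.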
# A number is an active result; . = inactive; ? = inconclusive; / = no result given; [ ] = remark or other dose. Rows were chosen to be rich in hits. Some 7.4% of all compounds tested hit in one or more screens of this group. Calls follow the shape of the dose curve; as a rule, active = well fitted curve in the direction sought with a large enough effect; inconclusive = small, poorly fitted or top-dose-only effect, or another doubt; inactive = no such curve, though single readings can be large; an effect the other way counts as inactive or inconclusive.
SMILES,SMN2 splice enh,Rab9 promoter act,NPC1 promoter act,Luc counter,FLuc counter,ELG1 genotox
COc1ccccc1C1CC(c2cccs2)=Nc2ccccc2S1 (stereo not drawn),.,.,.,.,?,?
CC(C)(C)c1cc(NC(=O)c2cccc([N+](=O)[O-])c2)no1,2.82µM,1.41µM,2.24µM,.,?,?
N#C/C(=C\c1cc(Br)ccc1F)C(=O)NC1CC1,/,.,.,/,.,.
COc1cccc(NC(=O)Cn2nnc(C(=O)Nc3ccccc3)c2N)c1,.,.,.,.,?,.
COc1ccc(Nc2cc(C(=O)NC3CCCC3)c3ccccc3n2)c(OC)c1,.,.,.,/,?,.
O=C(NCCO)c1ccc(Cl)cc1,.[9.22 µM],/,/,.[7.66 µM],/,/
Cc1ccc(-c2sc(C(=O)Nc3ccc(Br)cc3)cc2CC(=O)O)cc1,.,/,/,/,?,/
c1csc(-c2nnc3ccccn23)c1,0.0028µM,.,.,.,.,.
O=C(Nc1nc(-c2ccccc2)cs1)C1CCCO1 (stereo not drawn),?,.,?,.,23.9µM,?
O=C(Nc1ccccc1N1CCOCC1)c1ccc2ccccc2c1,/,.,.,/,11µM,.
COC(=O)c1cccc(NC(=O)Cc2nc(-c3ccccc3)sc2-c2ccc(C)cc2)c1,.,.,.,.,.,.
CCCCn1nnc(NC(=S)NC(=O)c2ccc(-c3cccc(Cl)c3Cl)o2)n1,/,.,.,/,.,.
O=C(CCc1ccccc1)NC(=S)Nc1cccc(C(=O)O)c1,/,3.16µM,1.41µM,/,4.78µM,?
O=C(OCc1nnc(-c2ccccc2)o1)c1cc(S(=O)(=O)N2CCOCC2)c(Cl)cc1Cl,?,.,.,.,.,18µM
O=C(N/N=C/c1ccccn1)c1ccco1,.,.,.,.,?,.
O=C(N/N=C/c1ccncc1)c1cnccn1,/,.,.,/,.,.
O=C(OCc1ccc(F)cc1)c1ccc2ccccc2n1,.,.,.,.,19µM,.
CCCNC(=O)C(Cc1ccccc1)NC(=O)c1ccc(-c2ccccc2)cc1 (stereo not drawn),/,.,.,/,.,.
Cc1ccc(OCC(=O)Nc2ccc(-c3nc4ccc(C)cc4o3)cc2)cc1,0.63µM,/,/,/,.,/
O=C(NC1CCC(O)CC1)c1ccc(-c2ccc(Cl)cc2)o1 (stereo not drawn),/,?,?,/,10.7µM,.
COc1cccc(/C=C2\NC(=O)NC2=O)c1O,/,.,.,/,7.57µM,?
COC(=O)C1C(=O)c2c([nH]c(C(=O)OC3CCCCC3)c2C)CC1C (stereo not drawn),13µM,2.8µM,2.8µM,.,1.7µM,?
CN1CCN(C(=O)c2cc(-c3cccc(Cl)c3)on2)CC1,/,6.3µM,?,/,?,.
c1c2c(cc3sc(N4CCCCC4)nc13)OCO2,3.2µM,0.32µM,0.4µM,13µM,0.67µM,?
O=S(=O)(Nn1c(O)c(C=C2N=c3ccccc3=N2)sc1=S)c1ccccc1,/,.,.,/,15.1µM,.
SMILES,SMN2 splice enh,Rab9 promoter act,NPC1 promoter act,Luc counter,FLuc counter,ELG1 genotox
Cc1cccc(-n2ncc3c(N(C)C4CCCCC4)ncnc32)c1,/,.,.,/,0.169µM,0.461µM
Nc1cc(=O)[nH]c(SCC(=O)Nc2ccccc2-c2ccccc2)n1,.,.,.,.,.,.
COCCNC(=O)C1CC(=O)N(c2ccc(OC)cc2)C1c1ccc(OC)cc1 (stereo not drawn),.,.,.,.,.,.
CCOC(=O)Cc1cc(-c2ccc(F)cc2)nc2ccc3ccccc3c12,.[1.84 µM],.,.,.,.,.
CCOC(=O)c1ccc(-n2c(CCC(=O)O)ccc2-c2ccc(Br)cc2)cc1,.,/,/,/,?,/
CCCN(CC(=O)Nc1cc(Cl)ccc1Cl)C(=O)CN1C(=O)C2CCCCC2C1=O (stereo not drawn),/,.,.,/,.,.
O=S(=O)(c1cc(Cl)ccc1Cl)N1CCN(c2ccccn2)CC1,/,.,.,/,.,.
CCN(CC)C(=O)c1ccccc1NC(=O)CN1C(=O)c2ccccc2S1(=O)=O,/,.,.,/,.,.
CC(=O)N1CCC2(CCCN(C(=O)Nc3cccc(F)c3)C2)CC1,.,/,/,.,/,/
O=C(NC(=S)Nc1ccccc1Br)c1ccco1,/,?,?,/,11µM,?
CC(=O)COc1ccc2c3c(c(=O)oc2c1C)CCCCC3,?,?,?,.,.,7.31µM
CCc1ccc(C(=O)COC(=O)CNC(=O)Cc2ccccc2)cc1,/,.,.,/,17µM,.
COCCNC(=O)CSc1ccc(-c2nc3ccccc3[nH]2)cn1,/,.,.,/,?,.
COc1ccc(C/C(O)=C(\C#N)c2nc3ccccc3s2)cc1,.,.[1.84 µM],.,.,?,.
Cc1ccc(-c2nc(C)sc2CC(=O)Nc2cccc(C)c2C)cc1,/,.,.,/,.,.
O=C(NCCCN1CCCC1=O)C(=O)Nc1cccc(F)c1,/,3.2µM,?,/,17µM,?
CCCC(=O)Nc1nc(-c2ccc3c(c2)OCCO3)cs1,8.9µM,3.2µM,1.8µM,.,6µM,2.6µM
Cc1c(CC(=O)O)c(=O)oc2cc(OCc3ccc(F)cc3Cl)ccc12,/,.,.,/,16.9µM,.
Cc1nc(NCc2ccccc2)c2nc(-c3ccccc3)n(CCN3CCCCC3)c2n1,.,/,/,.,/,/
C/C(=N\NC(=O)COc1ccc(C(C)(C)C)cc1)c1ccc(-n2ccnc2)cc1,?,?,.,.,0.38µM,.
CCN(CC)C(=O)c1ccc(Nc2nnc(C)c3ccccc23)cc1,.,.,.,11.2µM,?,.
CCc1ccc(OCC(=O)N/N=C(\C)c2ccc3c(c2)OCCO3)cc1,.,.,.,.,?,.
CCSc1nnc(NC(=O)c2cc(C)oc2C)s1,11.2µM,?,?,.,16.9µM,7.31µM
CC1CCN(C(=O)c2cc(Cl)ccc2NC(=O)c2ccco2)CC1,/,.,.,/,.,.
COc1ccccc1NC(=O)c1ccc2nsnc2c1,/,3.98µM,?,/,15.1µM,?
SMILES,SMN2 splice enh,Rab9 promoter act,NPC1 promoter act,Luc counter,FLuc counter,ELG1 genotox
O=C(Nc1c(-c2ccccc2)nc2ccccn12)c1cccs1,.,.,.,.,.,.
CC(=O)c1ccccc1OCC(O)Cn1c(CO)nc2ccccc21 (stereo not drawn),.,/,/,/,24µM,/
COc1ccccc1-c1ccc(/C=C2\C=CC(=O)O2)o1,/,.,.,/,7.6µM,.
COc1ccc2c(c1OC)C(=O)N(c1ccc(C)cc1)C2,/,0.708µM,1.12µM,/,3.01µM,18.3µM
CCOC(=O)/C(=N\Nc1ccc(Cl)cc1)Sc1nnc(-c2ccc(OC)cc2)n1C,.,.,.,.,.,.
C/C(N)=C(/C#N)C(=O)CSc1nc2ccccc2[nH]1,?,?,?,.,21.3µM,20.6µM
